Measured values: ChEMBL document CHEMBL1961873, “Compounds: GSK PKIS; Assays: Nanosyn kinase panel” (2012)

Assays:
[1] = biological target: T1, Serine/threonine-protein kinase Nek9 (Homo sapiens) (UniProt Q8TD19); conditions: at 1 µM;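 further: each value is a mean percent inhibition of NEK9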
T1 sequence (whole entry): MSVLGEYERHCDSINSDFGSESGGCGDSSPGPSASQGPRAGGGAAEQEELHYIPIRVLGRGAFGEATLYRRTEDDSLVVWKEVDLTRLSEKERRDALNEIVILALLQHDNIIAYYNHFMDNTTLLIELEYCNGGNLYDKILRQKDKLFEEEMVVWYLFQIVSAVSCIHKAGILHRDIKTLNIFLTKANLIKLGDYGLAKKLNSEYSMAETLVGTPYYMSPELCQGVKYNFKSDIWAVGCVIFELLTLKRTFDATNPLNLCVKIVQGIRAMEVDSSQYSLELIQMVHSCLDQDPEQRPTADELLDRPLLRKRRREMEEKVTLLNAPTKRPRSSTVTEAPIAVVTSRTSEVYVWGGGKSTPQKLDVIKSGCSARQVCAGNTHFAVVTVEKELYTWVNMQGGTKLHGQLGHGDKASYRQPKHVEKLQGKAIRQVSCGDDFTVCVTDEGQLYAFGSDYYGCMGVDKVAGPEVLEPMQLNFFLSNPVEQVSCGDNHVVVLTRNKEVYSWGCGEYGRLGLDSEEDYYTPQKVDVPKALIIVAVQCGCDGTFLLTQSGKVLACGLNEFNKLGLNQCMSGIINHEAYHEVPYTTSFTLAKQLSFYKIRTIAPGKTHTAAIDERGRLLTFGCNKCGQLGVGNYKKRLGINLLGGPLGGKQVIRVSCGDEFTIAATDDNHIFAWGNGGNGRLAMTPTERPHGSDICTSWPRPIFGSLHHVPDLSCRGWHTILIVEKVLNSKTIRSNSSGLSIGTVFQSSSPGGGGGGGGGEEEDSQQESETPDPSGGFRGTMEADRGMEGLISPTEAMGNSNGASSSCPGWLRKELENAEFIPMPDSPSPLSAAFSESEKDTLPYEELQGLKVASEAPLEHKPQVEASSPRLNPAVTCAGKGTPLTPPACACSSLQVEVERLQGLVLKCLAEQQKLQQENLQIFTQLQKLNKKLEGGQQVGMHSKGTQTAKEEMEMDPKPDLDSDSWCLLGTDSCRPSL

[2] = biological target: Serine/threonine-protein kinase PLK1 (Homo sapiens) (UniProt P53350); conditions: at 0.1 µM
[3] = biological target: Serine/threonine-protein kinase PLK1 (Homo sapiens) (UniProt P53350); conditions: at 1 µM
[4] = biological target: T2, Dual specificity protein kinase TTK (Homo sapiens) (UniProt P33981); conditions: at 0.1 µM
T2 sequence (whole entry): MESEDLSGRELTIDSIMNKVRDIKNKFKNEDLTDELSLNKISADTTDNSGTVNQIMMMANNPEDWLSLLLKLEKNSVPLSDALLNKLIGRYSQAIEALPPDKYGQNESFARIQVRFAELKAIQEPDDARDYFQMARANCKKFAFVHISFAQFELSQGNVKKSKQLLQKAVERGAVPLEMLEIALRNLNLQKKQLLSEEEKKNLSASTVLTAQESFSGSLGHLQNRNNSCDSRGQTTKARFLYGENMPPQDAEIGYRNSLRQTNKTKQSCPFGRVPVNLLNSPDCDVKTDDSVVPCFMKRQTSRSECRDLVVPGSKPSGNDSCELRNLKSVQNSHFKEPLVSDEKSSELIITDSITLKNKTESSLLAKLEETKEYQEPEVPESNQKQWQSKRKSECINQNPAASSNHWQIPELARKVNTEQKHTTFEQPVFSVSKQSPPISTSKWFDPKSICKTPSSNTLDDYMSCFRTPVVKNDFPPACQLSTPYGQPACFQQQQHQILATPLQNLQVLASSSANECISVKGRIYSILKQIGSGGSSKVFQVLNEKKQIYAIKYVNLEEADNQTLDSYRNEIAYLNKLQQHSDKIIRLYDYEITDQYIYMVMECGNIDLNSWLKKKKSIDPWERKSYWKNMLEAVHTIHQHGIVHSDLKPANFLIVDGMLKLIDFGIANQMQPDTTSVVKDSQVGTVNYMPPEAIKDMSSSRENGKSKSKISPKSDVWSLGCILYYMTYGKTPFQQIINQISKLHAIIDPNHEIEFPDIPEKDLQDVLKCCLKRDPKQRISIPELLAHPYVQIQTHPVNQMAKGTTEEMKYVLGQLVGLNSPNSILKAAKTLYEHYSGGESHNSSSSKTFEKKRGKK

[5] = tested on: T3, Receptor-type tyrosine-protein kinase FLT3 (Homo sapiens), P36888 [D835Y]; conditions: at 1 µM
T3 sequence (whole entry): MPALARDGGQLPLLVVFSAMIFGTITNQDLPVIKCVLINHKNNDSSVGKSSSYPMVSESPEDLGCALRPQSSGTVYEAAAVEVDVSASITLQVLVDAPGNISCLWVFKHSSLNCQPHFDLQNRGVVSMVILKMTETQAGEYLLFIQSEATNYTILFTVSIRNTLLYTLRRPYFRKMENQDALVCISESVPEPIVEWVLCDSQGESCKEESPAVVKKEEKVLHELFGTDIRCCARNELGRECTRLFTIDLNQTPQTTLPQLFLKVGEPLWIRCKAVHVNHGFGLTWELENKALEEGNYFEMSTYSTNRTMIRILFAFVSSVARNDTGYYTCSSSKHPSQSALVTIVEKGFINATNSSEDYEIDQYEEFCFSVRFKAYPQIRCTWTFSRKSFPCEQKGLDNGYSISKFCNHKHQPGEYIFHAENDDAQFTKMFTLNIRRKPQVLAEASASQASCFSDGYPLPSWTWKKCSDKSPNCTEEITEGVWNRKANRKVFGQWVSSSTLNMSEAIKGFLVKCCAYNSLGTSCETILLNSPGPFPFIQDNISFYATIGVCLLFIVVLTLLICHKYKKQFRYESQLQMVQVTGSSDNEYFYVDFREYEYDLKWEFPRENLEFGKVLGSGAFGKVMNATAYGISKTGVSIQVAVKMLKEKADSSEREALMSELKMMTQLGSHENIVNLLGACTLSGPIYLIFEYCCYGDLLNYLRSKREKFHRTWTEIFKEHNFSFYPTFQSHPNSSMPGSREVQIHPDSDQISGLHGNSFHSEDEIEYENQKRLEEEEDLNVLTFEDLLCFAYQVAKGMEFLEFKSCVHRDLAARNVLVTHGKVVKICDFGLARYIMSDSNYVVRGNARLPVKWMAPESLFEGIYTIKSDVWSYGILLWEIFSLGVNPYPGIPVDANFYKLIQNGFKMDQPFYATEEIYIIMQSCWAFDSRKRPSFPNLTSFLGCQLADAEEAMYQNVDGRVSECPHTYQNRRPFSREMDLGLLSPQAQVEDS

[6] = biological target: Vascular endothelial growth factor receptor 3 (Homo sapiens) (UniProt P35916); conditions: at 0.1 µM
[7] = biological target: Vascular endothelial growth factor receptor 3 (Homo sapiens) (UniProt P35916); conditions: at 1 µM
[8] = biological target: Macrophage colony-stimulating factor 1 receptor (Homo sapiens) (UniProt P07333); conditions: at 1 µM
[9] = biological target: Tyrosine-protein kinase Fyn (Homo sapiens) (UniProt P06241); conditions: at 0.1 µM
[10] = biological target: Tyrosine-protein kinase Fyn (Homo sapiens) (UniProt P06241); conditions: at 1 µM
[11] = biological target: Tyrosine-protein kinase HCK (Homo sapiens) (UniProt P08631); conditions: at 0.1 µM
[12] = biological target: Tyrosine-protein kinase HCK (Homo sapiens) (UniProt P08631); conditions: at 1 µM
[13] = biological target: Insulin-like growth factor 1 receptor (Homo sapiens) (UniProt P08069); conditions: at 0.1 µM
[14] = biological target: Insulin-like growth factor 1 receptor (Homo sapiens) (UniProt P08069); conditions: at 1 µM
[15] = biological target: Insulin receptor (Homo sapiens) (UniProt P06213); conditions: at 0.1 µM
[16] = biological target: Insulin receptor (Homo sapiens) (UniProt P06213); conditions: at 1 µM
[17] = biological target: Insulin receptor-related protein (Homo sapiens) (UniProt P14616); conditions: at 0.1 µM
[18] = biological target: Insulin receptor-related protein (Homo sapiens) (UniProt P14616); conditions: at 1 µM
[19] = biological target: T4, Tyrosine-protein kinase ITK/TSK (Homo sapiens) (UniProt Q08881); conditions: at 0.1 µM;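 further: mean percent inhibition of ITK from the GSK PKIS screen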
T4 sequence (whole entry): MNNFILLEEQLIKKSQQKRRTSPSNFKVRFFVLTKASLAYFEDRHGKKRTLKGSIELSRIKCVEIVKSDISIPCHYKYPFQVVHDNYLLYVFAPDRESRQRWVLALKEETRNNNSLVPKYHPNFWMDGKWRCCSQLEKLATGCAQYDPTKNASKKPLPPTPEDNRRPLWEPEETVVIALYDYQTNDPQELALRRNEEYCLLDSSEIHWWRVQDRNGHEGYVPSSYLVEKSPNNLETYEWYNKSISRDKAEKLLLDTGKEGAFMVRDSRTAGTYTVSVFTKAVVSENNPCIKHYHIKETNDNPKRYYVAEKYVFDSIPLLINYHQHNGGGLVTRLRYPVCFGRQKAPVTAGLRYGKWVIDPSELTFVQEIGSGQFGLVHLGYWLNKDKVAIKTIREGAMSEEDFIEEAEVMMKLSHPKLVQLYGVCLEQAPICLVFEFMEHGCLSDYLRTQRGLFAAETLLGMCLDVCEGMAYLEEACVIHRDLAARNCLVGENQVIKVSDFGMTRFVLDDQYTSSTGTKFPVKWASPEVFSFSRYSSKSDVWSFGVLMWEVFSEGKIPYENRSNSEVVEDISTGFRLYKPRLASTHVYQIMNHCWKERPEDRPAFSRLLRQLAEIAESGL

[20] = biological target: Macrophage colony-stimulating factor 1 receptor (Homo sapiens) (UniProt P07333); conditions: at 0.1 µM

Chain of Insulin receptor-related protein (Homo sapiens) (P14616 27-742 limits assumed): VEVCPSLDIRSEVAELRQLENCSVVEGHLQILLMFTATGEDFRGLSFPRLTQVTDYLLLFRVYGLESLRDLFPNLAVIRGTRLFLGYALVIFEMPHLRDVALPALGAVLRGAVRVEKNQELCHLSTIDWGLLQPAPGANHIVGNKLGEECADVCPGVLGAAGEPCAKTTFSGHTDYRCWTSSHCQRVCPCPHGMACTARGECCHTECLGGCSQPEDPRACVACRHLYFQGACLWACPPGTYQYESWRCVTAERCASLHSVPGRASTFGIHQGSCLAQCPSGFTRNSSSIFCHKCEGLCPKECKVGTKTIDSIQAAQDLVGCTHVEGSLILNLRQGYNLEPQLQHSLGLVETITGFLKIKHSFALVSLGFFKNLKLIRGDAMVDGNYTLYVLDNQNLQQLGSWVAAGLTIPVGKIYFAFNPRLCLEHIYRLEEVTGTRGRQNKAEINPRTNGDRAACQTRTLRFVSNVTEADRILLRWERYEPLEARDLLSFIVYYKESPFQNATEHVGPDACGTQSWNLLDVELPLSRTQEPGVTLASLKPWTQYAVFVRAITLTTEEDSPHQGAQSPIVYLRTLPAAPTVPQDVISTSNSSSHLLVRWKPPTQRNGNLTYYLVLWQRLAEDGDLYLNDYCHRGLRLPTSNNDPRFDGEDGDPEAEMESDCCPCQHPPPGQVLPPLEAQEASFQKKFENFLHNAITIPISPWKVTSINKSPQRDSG
Chain of Insulin receptor-related protein (Homo sapiens) (P14616 747-1297 limits assumed): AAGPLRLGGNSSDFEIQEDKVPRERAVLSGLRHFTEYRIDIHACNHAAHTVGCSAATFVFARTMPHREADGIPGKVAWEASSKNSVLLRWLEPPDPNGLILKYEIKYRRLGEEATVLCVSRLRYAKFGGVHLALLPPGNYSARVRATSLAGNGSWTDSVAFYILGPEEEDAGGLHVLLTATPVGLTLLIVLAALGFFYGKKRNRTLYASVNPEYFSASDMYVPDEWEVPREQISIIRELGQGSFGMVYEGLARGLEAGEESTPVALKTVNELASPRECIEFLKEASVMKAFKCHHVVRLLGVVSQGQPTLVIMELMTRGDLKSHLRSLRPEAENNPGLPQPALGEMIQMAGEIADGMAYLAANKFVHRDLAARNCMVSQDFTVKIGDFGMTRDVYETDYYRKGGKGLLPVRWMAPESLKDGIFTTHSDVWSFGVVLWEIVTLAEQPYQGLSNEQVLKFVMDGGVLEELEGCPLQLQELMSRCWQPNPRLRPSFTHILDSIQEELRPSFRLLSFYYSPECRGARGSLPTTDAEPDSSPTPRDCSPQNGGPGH
Chain of Tyrosine-protein kinase Fyn (Homo sapiens) (P06241 2-537 limits assumed): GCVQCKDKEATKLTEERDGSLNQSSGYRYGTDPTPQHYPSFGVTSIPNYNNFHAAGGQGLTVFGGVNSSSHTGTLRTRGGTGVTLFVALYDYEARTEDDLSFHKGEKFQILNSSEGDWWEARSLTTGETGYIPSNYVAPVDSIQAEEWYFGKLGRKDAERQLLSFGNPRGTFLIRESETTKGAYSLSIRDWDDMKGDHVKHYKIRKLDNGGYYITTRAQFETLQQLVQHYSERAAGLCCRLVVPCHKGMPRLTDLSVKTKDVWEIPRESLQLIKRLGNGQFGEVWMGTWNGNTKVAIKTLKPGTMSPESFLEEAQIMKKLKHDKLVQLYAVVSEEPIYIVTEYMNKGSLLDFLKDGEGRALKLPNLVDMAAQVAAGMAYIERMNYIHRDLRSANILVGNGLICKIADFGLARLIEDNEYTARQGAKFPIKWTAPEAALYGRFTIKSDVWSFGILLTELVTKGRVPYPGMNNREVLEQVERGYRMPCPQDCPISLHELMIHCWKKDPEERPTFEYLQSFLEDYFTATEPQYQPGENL
Chain of Insulin-like growth factor 1 receptor (Homo sapiens) (P08069 31-736 limits assumed): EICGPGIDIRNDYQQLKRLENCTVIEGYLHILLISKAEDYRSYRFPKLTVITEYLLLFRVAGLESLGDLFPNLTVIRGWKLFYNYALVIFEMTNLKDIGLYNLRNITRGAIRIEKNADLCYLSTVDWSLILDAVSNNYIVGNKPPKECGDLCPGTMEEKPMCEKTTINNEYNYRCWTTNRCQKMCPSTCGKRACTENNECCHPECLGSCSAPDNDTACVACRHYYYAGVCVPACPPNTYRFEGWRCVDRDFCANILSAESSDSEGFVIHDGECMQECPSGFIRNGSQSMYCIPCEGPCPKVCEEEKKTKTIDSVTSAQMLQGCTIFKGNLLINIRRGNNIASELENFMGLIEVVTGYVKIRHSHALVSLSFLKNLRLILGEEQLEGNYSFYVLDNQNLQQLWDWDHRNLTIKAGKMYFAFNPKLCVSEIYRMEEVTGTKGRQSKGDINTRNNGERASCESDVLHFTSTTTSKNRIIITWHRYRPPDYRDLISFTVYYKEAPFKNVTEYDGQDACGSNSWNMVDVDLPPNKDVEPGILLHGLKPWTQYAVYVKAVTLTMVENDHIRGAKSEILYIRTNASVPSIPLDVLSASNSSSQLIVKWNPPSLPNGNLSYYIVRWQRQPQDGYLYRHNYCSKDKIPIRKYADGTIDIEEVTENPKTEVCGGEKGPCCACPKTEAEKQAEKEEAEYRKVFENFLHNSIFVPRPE
Chain of Insulin-like growth factor 1 receptor (Homo sapiens) (P08069 741-1367 limits assumed): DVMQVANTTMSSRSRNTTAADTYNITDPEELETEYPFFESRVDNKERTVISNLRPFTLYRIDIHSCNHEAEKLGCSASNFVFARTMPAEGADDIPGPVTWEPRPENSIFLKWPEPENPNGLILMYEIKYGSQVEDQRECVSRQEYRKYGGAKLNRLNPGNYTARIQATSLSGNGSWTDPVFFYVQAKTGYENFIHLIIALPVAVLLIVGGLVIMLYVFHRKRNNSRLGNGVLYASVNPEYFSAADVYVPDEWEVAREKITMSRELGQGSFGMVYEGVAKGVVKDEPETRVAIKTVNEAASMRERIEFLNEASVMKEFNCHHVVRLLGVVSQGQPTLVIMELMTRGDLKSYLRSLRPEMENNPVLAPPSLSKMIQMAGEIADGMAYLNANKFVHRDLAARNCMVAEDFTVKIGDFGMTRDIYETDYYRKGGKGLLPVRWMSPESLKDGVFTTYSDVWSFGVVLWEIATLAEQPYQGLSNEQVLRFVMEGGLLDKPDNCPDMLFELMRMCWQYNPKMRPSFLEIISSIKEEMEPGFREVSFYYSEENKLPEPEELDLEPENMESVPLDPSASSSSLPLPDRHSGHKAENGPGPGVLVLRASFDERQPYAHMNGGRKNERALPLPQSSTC
Chain of Serine/threonine-protein kinase PLK1 (Homo sapiens) (P53350 whole entry): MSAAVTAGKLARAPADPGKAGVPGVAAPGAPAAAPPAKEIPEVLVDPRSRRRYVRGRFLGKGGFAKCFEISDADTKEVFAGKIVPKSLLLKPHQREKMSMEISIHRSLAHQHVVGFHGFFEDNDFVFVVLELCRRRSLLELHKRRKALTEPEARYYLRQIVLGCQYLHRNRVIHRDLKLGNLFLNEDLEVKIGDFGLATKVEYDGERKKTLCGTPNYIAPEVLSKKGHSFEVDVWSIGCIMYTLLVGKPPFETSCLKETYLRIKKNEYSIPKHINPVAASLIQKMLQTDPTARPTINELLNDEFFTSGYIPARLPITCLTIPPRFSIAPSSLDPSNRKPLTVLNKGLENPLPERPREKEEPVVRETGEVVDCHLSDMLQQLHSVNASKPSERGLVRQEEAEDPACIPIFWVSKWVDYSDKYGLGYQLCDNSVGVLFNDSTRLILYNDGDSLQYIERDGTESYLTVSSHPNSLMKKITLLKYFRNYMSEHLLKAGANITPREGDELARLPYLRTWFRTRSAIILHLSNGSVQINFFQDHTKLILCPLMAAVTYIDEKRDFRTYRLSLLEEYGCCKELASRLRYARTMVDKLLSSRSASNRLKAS
Chain of Tyrosine-protein kinase HCK (Homo sapiens) (P08631 2-526 limits assumed): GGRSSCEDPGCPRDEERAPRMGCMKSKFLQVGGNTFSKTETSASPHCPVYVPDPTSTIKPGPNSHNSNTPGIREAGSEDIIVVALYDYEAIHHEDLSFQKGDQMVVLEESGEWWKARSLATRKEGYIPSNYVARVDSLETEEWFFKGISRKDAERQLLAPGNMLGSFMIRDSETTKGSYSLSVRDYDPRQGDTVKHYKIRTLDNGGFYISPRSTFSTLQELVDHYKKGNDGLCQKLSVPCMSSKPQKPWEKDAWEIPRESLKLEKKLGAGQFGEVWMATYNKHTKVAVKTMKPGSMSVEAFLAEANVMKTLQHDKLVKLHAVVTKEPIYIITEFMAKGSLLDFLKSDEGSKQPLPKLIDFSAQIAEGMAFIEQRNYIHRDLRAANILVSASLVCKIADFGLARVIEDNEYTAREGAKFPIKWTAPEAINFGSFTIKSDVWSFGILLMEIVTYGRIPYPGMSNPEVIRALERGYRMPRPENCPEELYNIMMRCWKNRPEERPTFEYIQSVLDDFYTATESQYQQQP

SMILES | inhibition [1] | inhibition [2] | inhibition [3] | inhibition [4] | inhibition [5] | inhibition [6] | inhibition [7] | inhibition [8] | inhibition [9] | inhibition [10] | inhibition [11] | inhibition [12] | inhibition [13] | inhibition [14] | inhibition [15] | inhibition [16] | inhibition [17] | inhibition [18] | inhibition [19] | inhibition [20]
c1ccc(Oc2ccc(Nc3ncc(-c4ccccc4)o3)cc2)cc1 | 2.53% | 1.36% | 1.6% | 2.58% | 1.21% | 3.08% | 1.93% | 2.76% | 0.57% | 2.97% | 3.85% | 5.01% | 1.77% | 2.01% | 4.11% | 2.94% | -1.75% | 1.99% | 0.89% | 
COc1cccc(-n2cnc3c(N/N=C/c4ccncc4)ncnc32)c1 | 5.21% | -1.9% | -0.54% | 0.25% | 9.6% |  | -4.88% | 24.9% | -0.06% | 25.6% | 0.9% | 16.3% |  | -8.19% | -2.78% | -4.12% | 1% | 0.57% | -2.76% | 4.43%
COc1ccc2ncn(-c3cc(O[C@H](C)c4ccccc4Cl)c(C(N)=O)s3)c2c1 | 83.7% |  |  | 6.36% | 2.74% | -5.28% | 4.48% | 14.4% | -4.31% | -3.05% | 5.34% | 5.31% |  | -6.53% | 0.89% | 3.79% | 2.92% | 3.51% | -4.15% | 3.05%
c1ccc(-c2n[nH]cc2-c2ccnc(-c3ccc(OCCN4CCOCC4)cc3)c2)nc1 |  | -1.38% | -1.28% | -2.01% | 1.73% | -0.95% | 8.44% | 8.98% | -0.84% | 4.24% | 1.69% | 4.55% | -2.45% | -2.14% | -2.85% | -1.85% | -0.78% | -0.34% | 5.52% | 2.4%
NS(=O)(=O)c1ccc(N/N=C2\C(=O)Nc3ccc(-c4cnco4)cc32)cc1 | 7.27% | 3.71% | 3.38% | 15.1% | 73.1% | -4.32% | 25.8% | 27.8% | -0.9% | 7.81% | 5.08% | 23.3% |  | -2.26% | 1.72% | 7.36% | -1.08% | 0.6% | -3.91% | 4.76%
CN(C)CCCNc1nccc(-c2c(-c3ccc(F)cc3)nn3cc(C(F)(F)F)ccc23)n1 | 0.61% | 2.56% | 2.23% | 2.37% | 2.47% |  | -6.61% | 2.47% | -2.36% | 0.28% | 3.12% | 7.89% | -7.12% | -5.52% | 0.53% | -0.49% | 2.55% | 0.73% | -2.44% | 2.1%
